The panel holds about 83,000 compounds, 20% with a hit somewhere; the sample as a whole holds those more often.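 Growth was measured after 48 h exposure to one concentration of compound in 96-well plates. Values under 10 count as active.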 Unmarked numbers belong to inactive results. Calls of active or inactive are those of the source.

The text below walks through data of PubChem BioAssay (NCI).

The assay relates to UACC-257 melanoma. Briefly: NCI-60 one-dose screen, 48 h (100 = growth as untreated, 0 = no growth, -100 = all killed). The settings on record: 10 µM unless noted.
In the case of `Fc1ccc(COc2ccc(Nc3ncnc4sc5c(c34)CCCC5)cc2)cc1`, the growth is 106%.

In the case of `COc1cc(C2Cc3ncccc3-c3[nH]c(=O)c4cccnc4c32)cc(OC)c1OC` (configuration not stated), the growth is 56.9%.

Take `O=C(c1ccc(Cl)cc1Cl)N1c2ccccc2Sc2ccccc21`: the growth is 64.3%.

With `O=C(N/N=C/c1ccc([N+](=O)[O-])cc1)c1ccc2nc(-c3ccc(Cl)cc3)[nH]c2c1`, the growth is 25.1%.

Turning to `O=C(NCc1ccccc1O)c1cccc2ccccc12`, the growth is 75.5%.

In the case of `CC1=C(C(=O)n2c3ccccc3c3ccccc32)C(c2cccc([N+](=O)[O-])c2)C(C(=O)n2c3ccccc3c3ccccc32)=C(C)N1`, the growth is 106%.

Take `COc1ccc(/C=C/C(=O)c2ccc(NC(=O)CSc3nnc(-c4cc(-c5ccccc5)nc5ccccc45)n3-c3ccccc3)cc2)cc1`: the growth was 105%.

Take `Cn1cc(-c2nc(-c3c[nH]c4ccncc34)cs2)c2cc(Br)ccc21`: the growth is -46.4% (active).

As to `C#Cc1cccc(Oc2ccc(NC(=O)CCl)cc2)c1`, the growth was 75.8% [8.25 µM].

Take `CC1(C)CC[C@]2(C(=O)N3CCOCC3)CC[C@]3(C)C(=CC[C@@H]4[C@@]5(C)C/C(=C/c6ccncc6)C(=O)C(C)(C)[C@@H]5CC[C@]43C)[C@@H]2C1`: the growth is 14.8%.

Consider `CC(C)c1ccc(NC(=O)Nc2ccc(NC(=O)c3ccccc3N)cc2)cc1`, for which the growth was 58.6%.

On to `Cc1cc(C(=O)Nc2cc(Nc3ncccc3-c3ncnc4nc[nH]c34)ccc2F)cc(C(F)(F)F)c1`, for which the growth was 10.7%.
